# Compound activity from PubChem BioAssay.
# MARV entry inh – blocks Marburg virus binding to or entry into cells. Marburg virus pseudotyped entry inhibition, cell reporter. Potency, µM (highest dose often 37.8 µM), inactives show top-dose activity change, negative = inhibition, usual class: inhibitors. actives 1.8% (n = 300,000). AID 540276; calls by dose curve; tested in HEK293 cells; also: potency is read from the fitted curve at half-maximal effect
# HCMV antiviral – inhibitors of human cytomegalovirus | activity change, negative = inhibition, % at 57.5 µM | HFF cells, HCMV-luciferase reporter, 72 h; hits give low values | actives 4.5% (n = 410,000); in the data active = activity change below about -60%; inconclusive = no clear call, values can overlap the other calls; inactive = above about -39%
#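 Inhibition of viral replication was scored as loss of reporter luminescence in HFFs infected with HCMV-luciferase (MOI 1 PFU/cell) for 72 h; compounds tested at 2 doses, normalized to buffer and Salinomycin controls.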
# LASV entry inh – blocks Lassa virus binding to or entry into cells; actives 1.2% (n = 300,000); AID 540256; Potency, µM (highest dose often 37.9 µM), for inactives: top-dose activity change, negative = inhibition, usual class: inhibitors; Lassa virus pseudotype entry inhibition, cell reporter; calls by dose curve; tested in HEK293 cells; also: potency is read from the fitted curve at half-maximal effect; nearly all actives have a fitted effect of over 50% in size
# FMDV antiviral – foot and mouth disease virus antiviral activity. Potency, µM (titrated, usually from 57.9 µM), for inactives: at the highest dose activity change, negative = inhibition, actives largely listed as inhibitors. actives 1.2% (n = 410,000). FMDV antiviral cell-based qHTS; calls by dose curve; tested in HEK293T cells; also: read-out not given here; potency is read from the fitted curve at half-maximal effect; nearly all actives have a fitted effect of over 45% in size
# HCV inhibitor – blocks hepatitis C virus | Huh7.5.1 HCVcc-Cre infection, luciferase reporter, 44 h | Potency, µM (series often up to 41.8 µM), inactives show at the top dose activity change, negative = inhibition, actives largely listed as inhibitors | actives 3.4% (n = 340,000) | AID 651820; active = well fitted inhibition curve with a large enough effect; inconclusive = small, poorly fitted or top-dose-only effect, or another doubt; inactive = no such curve, though single readings can be large or run the other way; also: potency is read from the fitted curve at half-maximal effect
#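 Reporter virus HCVcc-Cre (~0.5 moi) infects cells exposed to compound; seeding density 1,000 cells/well with 4 h settling beforehand. Luminescence, 15 sec read, taken 44 h post-infection following a 15 min RT substrate incubation.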
# An asterisk follows results filed as active; ? = inconclusive; / = no result shown; ! = not confirmed by another sample; [ ] = remark or other dose. A selection: hits, their analogues and other compounds. The true share with any hit is near 7.9%. % is scaled to controls: 0 for no effect and ±100 for the full control effect.
SMILES,MARV entry inh,HCMV antiviral,LASV entry inh,FMDV antiviral,HCV inhibitor
COc1cccc(-c2nc(NCCN3CCOCC3)c3ccccc3n2)c1O,-2%,14,-3%,-16%,10µM*
COc1ccc(-n2nc(C(=O)NCC(=O)Nc3ccccn3)c3ccccc3c2=O)cc1Cl,4.1µM*,-24,-26%,-3%,?
O=C(Nc1ccc2c(c1)OCO2)c1ccccn1,/,58,/,61%,-7%
COc1ccc(NC(=O)CC(C)CC(=O)NCc2ccc(F)cc2)c(OC)c1 (stereo unspecified),/,45,/,-4%,-4%
CCC(NC(=O)c1cc(COc2cncc(Cl)c2)on1)c1ccncc1 (stereo unspecified),/,?,/,-16%,?
COc1cc(/C=C/c2ccc(O)cc2)cc(OC)c1,/,13,/,28%,13µM*
Cc1cc(C)c(NS(=O)(=O)c2ccccc2)c(C)c1,-2%[46.1 µM],-22,-9%[46.1 µM],-10%,?
Cc1cccc(/C=N\NC(=O)c2ccc(Cl)cc2)c1O,5.6µM*,-101*,11µM*,-3%,?
NS(=O)(=O)c1ccc(N2N=C(c3ccc(Br)cc3)CC2c2ccc(F)cc2)cc1 (stereo unspecified),10µM*,-17,7.9µM*,22µM*,?
Cc1ccc2c(c1)S/C(=C/c1ccc[n+](C)c1)N2CCO,?,-77*,-21%[46.1 µM],-14%,?
Cc1ccc2nc(-c3ccccc3Cl)cc(C(=O)Nc3cc(C)on3)c2c1,0%,-39,-13%,?,13µM*
O=C(CCS(=O)(=O)c1cc2c(cc1Cl)NC(=O)CO2)NCCc1ccccc1,3%[46.1 µM],-104*!,1%[46.1 µM],-11%,0%
O=[N+]([O-])c1ccccc1C1Nc2cccc3cccc(c23)N1,-16%,-18,?,-5%,-16%
Cc1ccc(C(=O)Nc2cccc(-c3cn4ccccc4n3)c2)cc1,?,42,-27%[46.1 µM],7%,-19%
COc1ccc(CCNc2ncnc3sc(C)cc23)cc1OC,?,-70*,?,32µM*,2.2µM*
O=C(COc1ccc(F)cc1)Nc1nc(-c2ccccn2)cs1,-6%,-25,5%,-16%,?
Cc1ccc2c(c1)C(c1ccc(F)cc1)N(C(=O)c1cccc(C(F)(F)F)c1)CC(=O)N2 (stereo unspecified),?,-107*,-26%[46.1 µM],23%,/
CCOc1ccc(NC(=O)COC(=O)C2COc3ccccc3O2)cc1 (stereo unspecified),/,63,/,1%,/
O=C(NCc1ccccn1)[C@@H]1CCCN1C(=O)[C@@H]1CCCN1C(=O)c1cccc(Cl)c1,/,-10,/,-6%,/
Cc1c(Cl)cccc1NC(=S)NCCCN(C)C,-21%,-36,9%,-12%,0%
CCn1c(SCc2ccc(C#N)cc2)nnc1-c1ccc(S(=O)(=O)N2CCCCC2)cc1,-18%,-70*,?,?,7.9µM*
CCC(=O)N1CCc2cc(Br)cc(S(=O)(=O)CCC(=O)NCCOC)c21,1%,-84*,15%,1%,22%
Clc1ccc2nc3ccccn3c2c1,-3%,8,22%,24%,10µM*
CCN(c1cccc(C)c1)S(=O)(=O)c1nnc(NC(=O)c2cccs2)s1,/,12,10µM*,37%,/
O=C(Cn1cnc2c(oc3nc4c(cc32)CCCC4)c1=O)Nc1ccccc1,/,6,/,6%,-16%
SMILES,MARV entry inh,HCMV antiviral,LASV entry inh,FMDV antiviral,HCV inhibitor
Cc1cc(Cl)ccc1NC(=S)NCC(C)C,?,-73*,0%,23%,-5%
O=[N+]([O-])c1ccc(O)c2ncccc12,?,-99*,?,-20%,?
CC(=O)c1ccc(N2CCN(S(=O)(=O)c3ccc4c(c3)C(Cl)(Cl)C(=O)N4)CC2)cc1,/,-3,/,?,/
CN(CCO)C(=O)c1cn(C2CCCN(Cc3cc4ccccc4s3)C2)nn1 (stereo unspecified),/,/,/,-23%,/
Cc1ccc2nc(C)cc(Nc3ccc([N+](=O)[O-])cc3)c2c1,?,?,?,-10%,3.5µM*
COc1ccc(C(=O)N2CCCC(c3ccccc3)C2)cc1 (stereo unspecified),?,-35,4.5µM*,-1%,-16%
CCN(C(=O)c1cc2c(Cl)nc3ccccc3c2s1)c1cccc(Cl)c1,?,-12,-23%[46.1 µM],-26%,/
CCCNC(=O)OC[C@@H]1O[C@H](CCO/N=C(\C)CCC(=O)OC[C@@H]2O[C@H](C#Cc3ccccc3)C=C[C@@H]2Oc2ccc(C)cc2)C=C[C@@H]1Oc1ccc(OC)cc1,-29%[14.2 µM],/,/,/,/
COc1ccccc1C1CN(CC(=O)N2CCC(N3CCOCC3)CC2)Cc2ccccc2O1 (stereo unspecified),/,/,/,5%,/
Cc1ccc(NC(=O)CC(=O)c2ccc([N+](=O)[O-])cc2)cc1S(=O)(=O)Nc1cccc(Cl)c1,?,?,?,-20%,10µM*
COc1ccc(CCNc2nc(-c3sc(N)nc3C)cs2)cc1OC,?,-11,-20%,10µM*,-9%
FC(F)(F)c1cc(CCN2CCNC[C@@H]2c2ccccc2)cc(C(F)(F)F)c1,/,4,/,-12%,?
CCOc1ccc(CC(=O)NCc2ccc3c(c2)CCN3C(C)=O)cc1OCC,/,74,-2%[46.1 µM],-2%,/
Cc1ccccc1OCCOCCN1CCCCCC1,10µM*,?,9%[46.1 µM],-17%,-13%
Cc1nn(Cc2ccc(C(=O)NN)cc2)c(C)c1Cl,?,-24,-14%[46.1 µM],11%,-12%
Cc1ccc(S(=O)(=O)Nc2cccc(-c3cn4cccc(C)c4n3)c2)cc1,/,-14,-6%[46.1 µM],75%,/
CCOC(=O)c1ccccc1N/C=C/C(=O)c1cccs1,?,54,-3%,14%,?
CCOc1ccc(-c2nn(CC(=O)NC3CCCC3)c3c2cnc2ccc(C)cc23)cc1,/,15,0%[46.1 µM],12%,/
CN(C)CCCn1c(SCC(=O)N2c3ccccc3Sc3ccccc32)nc2ccccc2c1=O,?,-99*,?,?,13µM*
Cn1cccc1/C=N\NC(=O)Cc1ccc(Br)c2ccccc12,/,-80*,/,?,10µM*
Cc1noc(-c2ccc(-c3noc(-c4ccccc4)n3)cc2)n1,/,50,2%[46.1 µM],33%,/
CCOC(=O)C1CCN(c2cc3c(cc2NC(=O)c2ccc(F)cc2)n(C)c(=O)n3C)CC1,-7%[46.1 µM],-33,4%[46.1 µM],-23%,?
O=C(CCCn1c(=O)[nH]c2ccc(Br)cc2c1=O)N1CCN(c2cccc(Cl)c2)CC1,?,-100*,-25%[46.1 µM],-1%,/
